Activity calls are given as the source filed them. How the source made its calls: active means hit-call score of the fitted dose curve at least 0.9, where 1 is the maximum; inactive means score below 0.9.
Tests used:
Details in all cases: mRNA level, 48 h; actives raise or lower the signal
[1] = read-out: Insulin-like growth factor-binding protein 1 (IGFBP1), IGFBP1 (gene 3484); experiment: LTEA_HepaRG_IGFBP1: Life Technologies and Expression Analysis (LTEA) Assay for Insulin-like growth factor-binding protein 1 (IGFBP1) using HepaRG (AID 2283508)
Outline: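 Differentiated human HepaRG cells in serum-free induction medium were exposed in duplicate for 48 h to eight concentrations, top 100 uM with half-log dilutions, in 0.5% DMSO. Transcript levels came from qRT-PCR normalised to ACTB, GAPDH and POLR2A, fitted bidirectionally against DMSO.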

[2] = read-out: Interleukin 6 (IL6), IL6 (gene 3569); experiment: LTEA_HepaRG_IL6: Life Technologies and Expression Analysis (LTEA) Assay for Interleukin 6 (IL6) using HepaRG (AID 2283509)
Outline: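 Changes in IL6 mRNA, up or down relative to 0.5% DMSO controls, were derived from concentration-response curves in human HepaRG cells treated for 48 h at up to 100 uM, with ACTB, GAPDH and POLR2A as normalizers.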

[3] = read-out: Interleukin 6 Receptor (IL6R), IL6R (gene 3570); experiment: LTEA_HepaRG_IL6R: Life Technologies and Expression Analysis (LTEA) Assay for Interleukin 6 Receptor (IL6R) using HepaRG (AID 2283510);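 on AC50: TaqMan qRT-PCR signal normalized to ACTB GAPDH and POLR2A housekeeping genes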
Outline: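 In this HepaRG screen, test chemicals act on cells for 48 h at up to 100 uM (eight half-log points, duplicate wells). IL6R expression is quantified by qRT-PCR after normalization to ACTB, GAPDH and POLR2A, with DMSO as baseline.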

[4] = read-out: Potassium channel subfamily K member 1 (KCNK1), KCNK1 (gene 3775); experiment: LTEA_HepaRG_KCNK1: Life Technologies and Expression Analysis (LTEA) Assay for Potassium channel subfamily K member 1 (KCNK1) using HepaRG (AID 2283511)
Outline: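 Human HepaRG cultures receive test chemicals for 48 h in 0.5% DMSO, top concentration 100 uM with half-log dilutions. Induction or suppression of KCNK1 mRNA relative to DMSO is derived by bidirectional fitting of qRT-PCR data.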

[5] = read-out: Keratin 19 (KRT19), KRT19 (gene 3880); experiment: LTEA_HepaRG_KRT19: Life Technologies and Expression Analysis (LTEA) Assay for Keratin 19 (KRT19) using HepaRG (AID 2283512)
Outline: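 Differentiated human HepaRG cells, plated 48 h, were exposed in duplicate for 48 h in serum-free induction medium to eight half-log concentrations up to 100 uM in 0.5% DMSO. KRT19 mRNA was quantified by qRT-PCR, normalized to ACTB, GAPDH and POLR2A, and fitted bidirectionally versus DMSO.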

[6] = read-out: JUN Transcription Factor, JUN (gene 3725); experiment: LTEA_HepaRG_JUN: Life Technologies and Expression Analysis (LTEA) Assay for JUN Transcription Factor using HepaRG (AID 2283513)
Outline: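 Gene-expression endpoint: JUN mRNA (qRT-PCR, normalized to three reference genes) in HepaRG cultures treated 48 h with chemicals, duplicate wells, 100 uM maximum with half-log dilutions; bidirectional fitting relative to 0.5% DMSO.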

[7] = read-out: Lipase C (LIPC), LIPC (gene 3990); experiment: LTEA_HepaRG_LIPC: Life Technologies and Expression Analysis (LTEA) Assay for Lipase C (LIPC) using HepaRG (AID 2283514)
Outline: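 In this multiplexed gene-expression screen, human HepaRG cultures received test chemicals for 48 h across eight concentrations with 100 uM highest, in duplicate. Values reflect LIPC mRNA induction or suppression versus DMSO vehicle, from normalized qRT-PCR.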

[8] = read-out: Lipoprotein lipase (LPL), LPL (gene 4023); experiment: LTEA_HepaRG_LPL: Life Technologies and Expression Analysis (LTEA) Assay for Lipoprotein lipase (LPL) using HepaRG (AID 2283515)
Outline: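 Concentration-response testing used half-log steps from 100 uM in 0.5% DMSO on human HepaRG cells, 48 h, duplicate wells. Phenobarbital 1 mM served as induction control; LPL mRNA was normalized to ACTB, GAPDH, POLR2A.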

[9] = read-out: MicroRNA 122 (MIR122), gene 406906; experiment: LTEA_HepaRG_MIR122: Life Technologies and Expression Analysis (LTEA) Assay for MicroRNA 122 (MIR122) using HepaRG (AID 2283516); further: the transcript read is the microRNA miR-122
Outline: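 Changes in transcript abundance, up or down relative to 0.5% DMSO vehicle, were scored after 48 h chemical treatment of HepaRG cells (maximum 100 uM). Quantification used TaqMan qRT-PCR normalized to housekeeping genes.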

[10] = read-out: matrix metalloproteinase-10 (MMP10), MMP10 (gene 4319); experiment: LTEA_HepaRG_MMP10: Life Technologies and Expression Analysis (LTEA) Assay for matrix metalloproteinase-10 (MMP10) using HepaRG (AID 2283517)
Outline: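 In differentiated HepaRG cultures kept in 0.5% DMSO, test chemicals act for 48 h over an eight-point range with a top dose of 100 uM. Expression is then quantified by TaqMan RT-PCR against ACTB, GAPDH and POLR2A.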

MYC, MYC (gene 4609) = experiment: LTEA_HepaRG_MYC: Life Technologies and Expression Analysis (LTEA) Assay for MYC using HepaRG (AID 2283518)
Outline: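 Differentiated human HepaRG cells, plated 48 h then switched to serum-free induction medium, were exposed in duplicate for 48 h to 8-point half-log series up to 100 uM in 0.5% DMSO. MYC mRNA measured by qRT-PCR, normalized to ACTB/GAPDH/POLR2A.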

[11] = read-out: Paternally Expressed 10 (PEG10), PEG10 (gene 23089); experiment: LTEA_HepaRG_PEG10: Life Technologies and Expression Analysis (LTEA) Assay for Paternally Expressed 10 (PEG10) using HepaRG (AID 2283520);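 on AC50: PEG10 transcript by qRT-PCR normalised to ACTB GAPDH and POLR2A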
Outline: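 After 48 h exposure of differentiated HepaRG cells (0.5% DMSO vehicle, eight concentrations up to 100 uM, duplicates), PEG10 mRNA was measured by TaqMan qRT-PCR. Values were normalised to endogenous control genes and analysed bidirectionally against vehicle.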

[12] = read-out: Nuclear factor NF-kappa-B p105 subunit (Homo sapiens) (UniProt P19838); experiment: LTEA_HepaRG_NFKB1: Life Technologies and Expression Analysis (LTEA) Assay for Nuclear Factor Kappa B Subunit 1 (NFKB1) using HepaRG (AID 2283521);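 further: TaqMan qRT-PCR transcript normalised to ACTB GAPDH and POLR2A housekeeping genes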
Outline: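 Differentiated human HepaRG cells in serum-free induction medium with 0.5% DMSO were exposed for 48 h to eight half-log concentrations, top 100 uM, in duplicate. NFKB1 mRNA measured by Fluidigm TaqMan qRT-PCR, normalised to ACTB, GAPDH and POLR2A; bidirectional fit versus DMSO.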

[13] = read-out: Protein phosphatase 2A (PPP2R4), PTPA (gene 5524); experiment: LTEA_HepaRG_PPP2R4: Life Technologies and Expression Analysis (LTEA) Assay for Protein phosphatase 2A (PPP2R4) using HepaRG (AID 2283522)
Outline: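 Using HepaRG cultures maintained in 0.5% DMSO, chemicals are tested 48 h at up to 100 uM in duplicate. Induction or suppression of PPP2R4 mRNA, measured by qRT-PCR, is fitted bidirectionally against the vehicle baseline.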

[14] = read-out: Phosphatase and tensin (PTEN), PTEN (gene 5728); experiment: LTEA_HepaRG_PTEN: Life Technologies and Expression Analysis (LTEA) Assay for Phosphatase and tensin (PTEN) using HepaRG (AID 2283523)
Outline: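 Expression of PTEN is quantified in the human liver line HepaRG following two days of dosing (top concentration 100 uM, half-log dilutions, 0.5% DMSO). Values derive from bidirectional curve fitting relative to DMSO controls.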

[15] = read-out: solute carrier (SLC22A1), SLC22A1 (gene 6580); experiment: LTEA_HepaRG_SLC22A1: Life Technologies and Expression Analysis (LTEA) Assay for solute carrier (SLC22A1) using HepaRG (AID 2283524);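 on AC50: TaqMan qRT-PCR normalized to ACTB GAPDH and POLR2A housekeeping genes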
Outline: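 Transcript induction or suppression of SLC22A1 in human HepaRG cultures is scored after 48 h chemical treatment, with DMSO (0.5%) as baseline for bidirectional fitting. Concentrations span eight half-log points topping at 100 uM.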

[16] = read-out: Pyruvate Dehydrogenase Kinase 4 (PDK4), PDK4 (gene 5166); experiment: LTEA_HepaRG_PDK4: Life Technologies and Expression Analysis (LTEA) Assay for Pyruvate Dehydrogenase Kinase 4 (PDK4) using HepaRG (AID 2283525)
Outline: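 Eight-point, half-log concentration series (max 100 uM, 0.5% DMSO) applied to differentiated HepaRG cells for 48 h in duplicate. Endpoint: PDK4 mRNA induction or repression by qRT-PCR against DMSO baseline.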

[17] = read-out: NAD(P)H dehydrogenase [quinone] 1 (NQO1), NQO1 (gene 1728); experiment: LTEA_HepaRG_NQO1: Life Technologies and Expression Analysis (LTEA) Assay for NAD(P)H dehydrogenase [quinone] 1 (NQO1) using HepaRG (AID 2283526)
Outline: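 In this assay, gene expression is read by qRT-PCR after 48 h exposure of HepaRG cells to eight concentrations (max 100 uM, half-log) in 0.5% DMSO. Each chemical runs in duplicate, and activity is scored relative to vehicle.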

[18] = read-out: matrix metalloproteinase-3 (MMP3), MMP3 (gene 4314); experiment: LTEA_HepaRG_MMP3: Life Technologies and Expression Analysis (LTEA) Assay for matrix metalloproteinase-3 (MMP3) using HepaRG (AID 2283519)
Outline: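 Human liver HepaRG cultures received chemicals (top concentration 100 uM, 0.5% DMSO) for 48 h in duplicate. MMP3 mRNA induction or loss was then assessed via TaqMan qRT-PCR with housekeeping-gene normalisation.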

Measured: AC50

Sequence of Nuclear factor NF-kappa-B p105 subunit (Homo sapiens) (P19838 whole entry, looked up): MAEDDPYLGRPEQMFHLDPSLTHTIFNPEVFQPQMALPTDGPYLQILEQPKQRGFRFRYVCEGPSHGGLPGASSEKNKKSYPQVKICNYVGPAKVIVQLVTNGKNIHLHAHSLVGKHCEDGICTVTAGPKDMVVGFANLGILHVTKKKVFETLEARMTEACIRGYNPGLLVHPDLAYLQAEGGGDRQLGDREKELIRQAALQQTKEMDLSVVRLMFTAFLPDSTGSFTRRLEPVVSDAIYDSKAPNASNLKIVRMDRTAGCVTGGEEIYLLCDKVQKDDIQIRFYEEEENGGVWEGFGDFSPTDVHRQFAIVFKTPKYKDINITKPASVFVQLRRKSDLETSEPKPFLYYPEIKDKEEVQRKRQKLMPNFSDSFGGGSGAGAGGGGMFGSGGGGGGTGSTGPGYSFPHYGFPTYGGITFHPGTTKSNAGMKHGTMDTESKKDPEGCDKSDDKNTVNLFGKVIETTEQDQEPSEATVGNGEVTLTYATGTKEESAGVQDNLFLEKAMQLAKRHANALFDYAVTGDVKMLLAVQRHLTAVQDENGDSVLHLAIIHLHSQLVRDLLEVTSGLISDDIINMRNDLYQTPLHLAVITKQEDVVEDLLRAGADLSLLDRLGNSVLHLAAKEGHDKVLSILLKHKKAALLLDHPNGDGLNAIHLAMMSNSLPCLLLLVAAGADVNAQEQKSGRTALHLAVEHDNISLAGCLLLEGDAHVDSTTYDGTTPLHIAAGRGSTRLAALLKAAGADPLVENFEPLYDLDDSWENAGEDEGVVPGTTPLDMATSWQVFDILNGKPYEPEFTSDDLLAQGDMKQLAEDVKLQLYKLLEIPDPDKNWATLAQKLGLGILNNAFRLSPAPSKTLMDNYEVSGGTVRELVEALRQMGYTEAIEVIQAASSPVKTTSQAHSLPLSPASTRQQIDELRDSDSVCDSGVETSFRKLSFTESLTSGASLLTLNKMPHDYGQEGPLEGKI

CCSC(=O)N(CC)C1CCCCC1
inactive: [1] | [2] | [3] | [4] | [5] | [6] | [7] | [8] | [9] | [10] | MYC, MYC (gene 4609) | [11] | [12] | [13] | [14] | [15] | [16] | [17]

Oc1ccc(C(c2ccc(O)cc2)(C(F)(F)F)C(F)(F)F)cc1
active: [1] 75.9 µM | [2] 91.8 µM | [3] 89.2 µM | [6] 92.4 µM | [8] 79.3 µM | [10] 82.7 µM | MYC, MYC (gene 4609) 77.5 µM | [13] 89 µM | [15] 71.9 µM | [17] 78.9 µM
inactive: [4] | [5] | [7] | [9] | [11] | [12] | [14] | [16]

CCCCCCOC(=O)c1ccccc1C(=O)OCCCCCC
inactive: [1] | [2] | [3] | [4] | [6] | [7] | [8] | [9] | [10] | MYC, MYC (gene 4609) | [11] | [12] | [13] | [14] | [16] | [17]
active: [15] 0.0876 µM

C[C@]12CCC(=O)C=C1CC[C@@H]1[C@@H]2CC[C@@]2(C)[C@H]1CC[C@]2(C)O
inactive: [1] | [2] | [3] | [4] | [6] | [8] | [10] | MYC, MYC (gene 4609) | [13] | [14] | [17]
active: [7] 81.7 µM | [9] 45.8 µM | [11] 2.07 µM | [15] 45.8 µM | [16] 45.8 µM

ClC1=C(Cl)[C@]2(Cl)[C@@H]3[C@@H]4C[C@@H]([C@H]5O[C@@H]45)[C@@H]3[C@@]1(Cl)C2(Cl)Cl
active: [3] 0.00506 µM | MYC, MYC (gene 4609) 9.92 µM | [14] 0.0333 µM | [15] 50 µM | [16] 0.00905 µM
inactive: [1] | [2] | [4] | [6] | [7] | [8] | [9] | [10] | [11] | [12] | [13] | [17]

CCC(C)(CC)c1cc(NC(=O)c2c(OC)cccc2OC)on1
active: [1] 50 µM | MYC, MYC (gene 4609) 25.7 µM | [11] 14.2 µM | [15] 34.6 µM
inactive: [2] | [3] | [4] | [6] | [7] | [8] | [9] | [10] | [12] | [13] | [14] | [16] | [17]

ClC1=C(Cl)[C@]2(Cl)[C@@H]3[C@@H](Cl)[C@H]4O[C@H]4[C@@H]3C1(Cl)C2(Cl)Cl
inactive: [1] | [2] | [3] | [4] | [7] | [8] | [9] | [10] | MYC, MYC (gene 4609) | [18] | [11] | [12] | [13] | [14] | [16] | [17]
active: [15] 50 µM
